# Laboratory results: PubChem BioAssay (EPA / NIEHS)
# Records with an inconclusive call do not appear. Calls of active or inactive are those of the source. The calls were made as follows: active = hit-call score of the fitted dose curve at least 0.9, where 1 is the maximum; inconclusive = response in the unintended direction; inactive = score below 0.9.
# Columns and labels:
# [1] = Tanguay_ZF_120hpf_YSE_legacy: (Legacy) Oregon State University Tanguay Lab 120 Hour Post-fertilization zebrafish Assay for Yolk Sac Edema (AID 2283634);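 as to AC50: actives raise the incidence of yolk sac edema above the DMSO baseline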
# Summary of the method: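 Readout: presence or absence of yolk sac edema at 120 hpf, fitted upward against DMSO controls. Exposure ran statically from 6 hpf in dechorionated embryos kept at 28C.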
# [2] = Tanguay_ZF_120hpf_AXIS_legacy: (Legacy) Oregon State University Tanguay Lab 120 Hour Post-fertilization zebrafish Assay for Body Axis Malformation (AID 2283635);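 as to AC50: potency for an increased fraction of larvae scored with body axis malformation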
# Summary of the method: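 Static 6–120 hpf chemical exposure of dechorionated wild-type 5D zebrafish, one per well at 28C; morphology endpoint scored binary at 120 hpf relative to DMSO control.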
# [3] = Tanguay_ZF_120hpf_EYE_legacy: (Legacy) Oregon State University Tanguay Lab 120 Hour Post-fertilization zebrafish Assay for Eye Malformation (AID 2283636);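 also: binary presence or absence of eye malformation scored by brightfield in 120 hpf larvae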
# Summary of the method: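 Dechorionated Tropical 5D zebrafish embryos, one per well from 6 hpf, static exposure to 120 hpf at 28C, 0.64% DMSO. Eye malformation scored present/absent by brightfield; dead embryos not scored.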
# [4] = Tanguay_ZF_120hpf_SNOU_legacy: (Legacy) Oregon State University Tanguay Lab 120 Hour Post-fertilization zebrafish Assay for Snout Malformation (AID 2283637)
# Summary of the method: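 Dechorionated tropical 5D wild-type zebrafish embryos exposed statically from 6 to 120 hpf at 28C, one per well, in 0.64% DMSO. Snout malformation scored as present/absent by brightfield at 120 hpf; dead embryos not scored.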
# [5] = Tanguay_ZF_120hpf_JAW_legacy: (Legacy) Oregon State University Tanguay Lab 120 Hour Post-fertilization zebrafish Assay for Jaw Malformation (AID 2283638)
# Summary of the method: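 Static waterborne exposure of dechorionated wild-type (Tropical 5D) zebrafish from 6 to 120 hpf at 28C, 0.64% DMSO vehicle; 5uM trimethyltin chloride served as positive control. Jaw morphology recorded as binary at 120 hpf.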
# [6] = Tanguay_ZF_120hpf_OTIC_legacy: (Legacy) Oregon State University Tanguay Lab 120 Hour Post-fertilization zebrafish Assay for Otic Vesicle Malformation (AID 2283639)
# Summary of the method: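 Embryos from 5D wild-type adults exposed in plates; DMSO 0.64% v/v final. Sealed, light-protected, 28C, static to 120 hpf. Otic vesicle malformation recorded as binary endpoint; gain-of-signal fitted vs DMSO.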
# [7] = Tanguay_ZF_120hpf_PE_legacy: (Legacy) Oregon State University Tanguay Lab 120 Hour Post-fertilization zebrafish Assay for Pericardial Edema (AID 2283640);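 as to AC50: potency for increased incidence of pericardial edema versus DMSO baseline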
# Summary of the method: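 Read-out is the presence or absence of pericardial edema at 120 hpf under brightfield, with gain of signal fitted against DMSO controls. Larvae (5D wild-type) were statically exposed at 28C with 0.64% final DMSO.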
# [8] = Tanguay_ZF_120hpf_BRAI_legacy: (Legacy) Oregon State University Tanguay Lab 120 Hour Post-fertilization zebrafish Assay for Brain Malformation (AID 2283641)
# Summary of the method: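 Brain malformation in Tropical 5D zebrafish was recorded as a binary endpoint after static compound exposure from early development to 120 hpf at 28C. Activity was analysed against DMSO as negative control.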
# [9] = Tanguay_ZF_120hpf_SOMI_legacy: (Legacy) Oregon State University Tanguay Lab 120 Hour Post-fertilization zebrafish Assay for Somite Malformation (AID 2283647)
# Summary of the method: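 5D WT zebrafish; chorion removed 4 hpf; 1 embryo/well from 6 hpf; static exposure to 120 hpf, 28C, 0.64% DMSO final. Endpoint: somite malformation, binary, brightfield. Mortality excluded.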
# [10] = Tanguay_ZF_120hpf_PFIN_legacy: (Legacy) Oregon State University Tanguay Lab 120 Hour Post-fertilization zebrafish Assay for Pectoral Fin Malformation (AID 2283648);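 also: each larva judged yes or no for fin defect by brightfield with dead larvae skipped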
# Summary of the method: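 Dechorionated Tropical 5D wild-type zebrafish embryos, one per well, statically exposed from 6 to 120 hpf at 28C with 0.64% DMSO final. Pectoral fin malformation scored present/absent by brightfield at 120 hpf; not scored in dead embryos.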
smiles,measurement,setting,value
Cc1ccc2oc(CN(Cc3ccccc3)C(=O)Nc3c(F)cc(F)cc3F)c(-c3ccc(Cl)cc3)c2c1,outcome,[1],inactive
same,outcome,[2],inactive
same,outcome,[3],inactive
same,outcome,[4],inactive
same,outcome,[5],inactive
same,outcome,[6],inactive
same,outcome,[7],inactive
same,outcome,[8],inactive
C[C@]12CC[C@@H]3c4ccc(O)cc4CC[C@H]3[C@@H]1CC[C@H]2O,outcome,[1],inactive
same,outcome,[2],inactive
same,outcome,[3],inactive
same,outcome,[4],inactive
same,outcome,[5],inactive
same,outcome,[6],inactive
same,outcome,[7],inactive
same,outcome,[8],inactive
COCC(C)OCC(C)OCC(C)O (stereo unspecified),outcome,[1],inactive
same,outcome,[2],inactive
same,outcome,[3],inactive
same,outcome,[4],inactive
same,outcome,[5],inactive
same,outcome,[7],inactive
same,outcome,[8],inactive
c1ccc(C[n+]2cccc3ccccc32)cc1,outcome,[1],inactive
same,outcome,[2],inactive
same,outcome,[3],inactive
same,outcome,[5],inactive
same,outcome,[6],inactive
same,outcome,[7],inactive
same,outcome,[8],inactive
same,outcome,[9],inactive
CC1(C)NC(=O)N(c2ccc([N+](=O)[O-])c(C(F)(F)F)c2)C1=O,outcome,[1],inactive
same,outcome,[3],inactive
same,outcome,[5],inactive
same,outcome,[7],inactive
same,outcome,[8],inactive
same,outcome,[9],inactive
same,outcome,[10],inactive
CCCCCCCCCCCC[N+](C)(C)C,outcome,[1],inactive
same,outcome,[2],inactive
same,outcome,[4],inactive
same,outcome,[5],inactive
same,outcome,[7],inactive
same,outcome,[8],inactive
same,outcome,[10],inactive
Cc1cccc2ccccc12,outcome,[1],inactive
same,outcome,[2],inactive
same,outcome,[3],inactive
same,outcome,[5],inactive
same,outcome,[7],inactive
same,outcome,[8],inactive
same,outcome,[9],inactive
O=C(O)c1ccccc1C(=O)OCc1ccccc1,outcome,[1],inactive
same,outcome,[2],inactive
same,outcome,[4],inactive
same,outcome,[7],inactive
same,outcome,[8],inactive
same,outcome,[10],inactive
O=C(OCCCCCCOC(=O)c1ccccc1)c1ccccc1,outcome,[1],inactive
same,outcome,[2],inactive
same,outcome,[5],inactive
same,outcome,[7],inactive
CN(C)c1ccc(C(=C2C=CC(=[N+](C)C)C=C2)c2ccc(N(C)C)cc2)cc1,outcome,[2],inactive
O=C1O[C@H]([C@@H](O)CO)C(O)=C1O,outcome,[2],inactive
same,outcome,[3],inactive
same,outcome,[4],inactive
same,outcome,[8],inactive
same,outcome,[10],inactive
CC1=CC(=O)/C(=C(/C)O)C(=O)O1,outcome,[1],inactive
same,outcome,[2],inactive
same,outcome,[5],inactive
same,outcome,[7],inactive
same,outcome,[8],inactive
O=C=NCCCCCCN=C=O,outcome,[1],inactive
same,outcome,[2],inactive
same,outcome,[4],inactive
same,outcome,[5],inactive
same,outcome,[7],inactive
same,outcome,[8],inactive
O=C(Nc1ccc(Cl)cc1)Nc1ccc(Cl)c(Cl)c1,outcome,[1],inactive
same,outcome,[2],inactive
same,outcome,[4],inactive
same,outcome,[5],inactive
same,outcome,[7],inactive
same,outcome,[8],inactive
same,outcome,[10],inactive
Cc1cn([C@H]2C[C@H](N=[N+]=[N-])[C@@H](CO)O2)c(=O)[nH]c1=O,outcome,[1],inactive
same,outcome,[2],inactive
same,outcome,[3],inactive
same,outcome,[4],inactive
same,outcome,[5],inactive
same,outcome,[7],inactive
same,outcome,[9],inactive
CC/C(=C(/CC)c1ccc(O)cc1)c1ccc(O)cc1,outcome,[1],inactive
same,outcome,[2],inactive
same,outcome,[4],inactive
same,outcome,[5],inactive
same,outcome,[6],inactive
same,outcome,[7],inactive
same,outcome,[8],inactive
CC[C@H](NC(=O)c1cc(F)ccc1NS(=O)(=O)c1cccc2cccnc12)c1ccccc1,outcome,[2],inactive
same,outcome,[4],inactive
same,outcome,[5],inactive
same,outcome,[6],inactive
same,outcome,[7],inactive
same,outcome,[8],inactive
CCCCCCCC[Si](OCC)(OCC)OCC,outcome,[2],inactive
same,outcome,[4],inactive
same,outcome,[5],inactive
same,outcome,[8],inactive
Clc1cc(Cl)c2c(c1)N=C1CCCCCN1C2,AC50,[1],21.5 µM (active)
same,AC50,[2],7.43 µM (active)
same,outcome,[3],inactive
same,AC50,[4],8.56 µM (active)
same,outcome,[5],inactive
same,AC50,[7],24.9 µM (active)
same,outcome,[8],inactive
same,outcome,[9],inactive
same,outcome,[10],inactive
O=c1ccc2ccccc2o1,outcome,[1],inactive
same,outcome,[2],inactive
same,outcome,[3],inactive
same,outcome,[4],inactive
same,outcome,[5],inactive
same,outcome,[7],inactive
same,outcome,[8],inactive
same,outcome,[10],inactive
Cc1ccc(C(C)C)cc1,outcome,[1],inactive
same,outcome,[2],inactive
same,outcome,[4],inactive
same,outcome,[5],inactive
same,outcome,[6],inactive
same,outcome,[8],inactive
same,outcome,[10],inactive
CCCCCCCCCCCCO,outcome,[1],inactive
same,outcome,[2],inactive
same,outcome,[3],inactive
same,outcome,[4],inactive
same,outcome,[5],inactive
same,outcome,[7],inactive
same,outcome,[8],inactive
same,outcome,[9],inactive
CCCCCCCCCC(=O)O,outcome,[1],inactive
same,outcome,[2],inactive
same,outcome,[3],inactive
same,outcome,[4],inactive
same,outcome,[5],inactive
same,outcome,[7],inactive
same,outcome,[8],inactive
same,outcome,[10],inactive
O=c1[nH]sc2ccccc12,outcome,[1],inactive
same,outcome,[3],inactive
same,outcome,[4],inactive
same,outcome,[5],inactive
same,outcome,[7],inactive
same,outcome,[8],inactive
same,outcome,[9],inactive
same,outcome,[10],inactive
COc1ccc2cc(S(=O)(=O)N[C@H](CC(=O)N[C@H](Cc3ccc(CN4[C@H](C)CCC[C@@H]4C)cc3)C(=O)N(C)C(C)C)c3ccc4c(c3)OCO4)ccc2c1,outcome,[1],inactive
same,outcome,[2],inactive
same,outcome,[3],inactive
same,outcome,[4],inactive
same,outcome,[5],inactive
same,outcome,[7],inactive
same,outcome,[8],inactive
same,outcome,[10],inactive
C[C@]12CC[C@@H]3c4ccc(O)cc4CC[C@H]3[C@@H]1CCC2=O,outcome,[1],inactive
same,outcome,[2],inactive
same,outcome,[3],inactive
same,outcome,[4],inactive
same,outcome,[5],inactive
same,outcome,[7],inactive
same,outcome,[9],inactive
O=C(O)c1ccccc1-n1cc(C(=O)O)c(=O)c2cc(Nc3c(F)cc(F)cc3Cl)c(Cl)cc21,outcome,[1],inactive
same,outcome,[3],inactive
same,outcome,[4],inactive
same,outcome,[5],inactive
same,outcome,[6],inactive
same,outcome,[7],inactive
same,outcome,[8],inactive
same,outcome,[9],inactive
CN1C(=O)CC[C@H]1c1cccnc1,outcome,[1],inactive
same,outcome,[2],inactive
same,outcome,[3],inactive
same,outcome,[4],inactive
same,outcome,[5],inactive
same,outcome,[7],inactive
same,outcome,[8],inactive
same,outcome,[10],inactive
CC(C)(C)c1cc(/C=C2\SC(N)=NC2=O)cc(C(C)(C)C)c1O,outcome,[1],inactive
same,outcome,[3],inactive
same,outcome,[4],inactive
same,outcome,[5],inactive
same,outcome,[7],inactive
same,outcome,[8],inactive
same,outcome,[10],inactive
Cc1occc1C(=O)Nc1ccc(C(=O)N2CCC(F)(F)/C(=C\C(=O)N3CCC(N4CCCCC4)CC3)c3ccccc32)cc1,outcome,[1],inactive
same,outcome,[2],inactive
same,outcome,[3],inactive
same,outcome,[4],inactive
same,outcome,[5],inactive
same,outcome,[7],inactive
same,outcome,[8],inactive
same,outcome,[10],inactive
CC(=O)N1CCN(c2ccc(OC[C@H]3CO[C@](Cn4ccnc4)(c4ccc(Cl)cc4Cl)O3)cc2)CC1,outcome,[1],inactive
same,outcome,[2],inactive
same,outcome,[4],inactive
same,outcome,[6],inactive
same,outcome,[7],inactive
same,outcome,[9],inactive
O=C1CCC(C2CCCCC2)CC1,outcome,[1],inactive
same,outcome,[2],inactive
same,outcome,[3],inactive
same,outcome,[4],inactive
same,outcome,[5],inactive
same,outcome,[7],inactive
same,outcome,[8],inactive
same,outcome,[10],inactive
c1ccc2ccccc2c1,outcome,[2],inactive
same,outcome,[4],inactive
same,outcome,[5],inactive
same,outcome,[7],inactive
same,outcome,[8],inactive
same,outcome,[10],inactive
CCO[Si](CCCNC(N)=O)(OCC)OCC,outcome,[2],inactive
same,outcome,[3],inactive
same,outcome,[4],inactive
same,outcome,[5],inactive
same,outcome,[6],inactive
same,outcome,[7],inactive
same,outcome,[8],inactive
Cc1cc(F)ccc1-c1cc(N2CC[C@@H](O)[C@H]2CO)ncc1N(C)C(=O)C(C)(C)c1cc(C(F)(F)F)cc(C(F)(F)F)c1,outcome,[1],inactive
same,outcome,[2],inactive
same,outcome,[3],inactive
same,outcome,[5],inactive
same,outcome,[6],inactive
CN(C)C(=O)C1(N2CCCCC2)CCN(CC[C@@]2(c3ccc(Cl)c(Cl)c3)CN(C(=O)c3ccccc3)CCO2)CC1,outcome,[1],inactive
same,outcome,[2],inactive
same,outcome,[3],inactive
same,outcome,[4],inactive
same,outcome,[5],inactive
same,outcome,[7],inactive
same,outcome,[8],inactive
same,outcome,[10],inactive
CC(C)(C)c1csc(-c2cc3cc(OCc4ccccc4CC(=O)O)ccc3o2)n1,outcome,[1],inactive
same,outcome,[2],inactive
same,outcome,[3],inactive
same,outcome,[5],inactive
same,outcome,[7],inactive
same,outcome,[8],inactive
same,outcome,[10],inactive
CCN(Cc1cccnc1)C(=O)c1cccc(Cl)c1[C@]1(C)C(=O)N(Cc2ccc(OC)cc2OC)c2ccc(Cl)cc21,outcome,[1],inactive
same,outcome,[2],inactive
same,outcome,[4],inactive
same,outcome,[5],inactive
same,outcome,[7],inactive
same,outcome,[8],inactive
same,outcome,[10],inactive
CCCCCc1ccc(N)cc1,outcome,[1],inactive
same,outcome,[2],inactive
same,outcome,[4],inactive
same,outcome,[7],inactive
same,outcome,[8],inactive
CCCCCCCCOc1ccc(C(=O)c2ccccc2)c(O)c1,outcome,[1],inactive
same,outcome,[2],inactive
same,outcome,[3],inactive
same,outcome,[4],inactive
same,outcome,[5],inactive
same,outcome,[9],inactive
CCCCOC(=O)CC(CC(=O)OCCCC)(OC(C)=O)C(=O)OCCCC,outcome,[1],inactive
same,outcome,[2],inactive
same,outcome,[4],inactive
same,outcome,[5],inactive
same,outcome,[6],inactive
same,outcome,[7],inactive
same,outcome,[8],inactive
